Shown are actives, neighbours in structure and some others; about 3% of the full set was active somewhere.
Rv3671c protease – Rv3671c (M. tuberculosis) protease inhibition; inhibition, % at 5.96 µM; P9WHR9; 320,000 tested, 0.048% active; in the data active means inhibition above about 38%;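 further: extracellular domain of Rv3671c used as enzyme; 0% = enzyme with DMSO and 100% = no enzyme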
Target sequence (P9WHR9 whole entry, looked up, the tested form may be a part): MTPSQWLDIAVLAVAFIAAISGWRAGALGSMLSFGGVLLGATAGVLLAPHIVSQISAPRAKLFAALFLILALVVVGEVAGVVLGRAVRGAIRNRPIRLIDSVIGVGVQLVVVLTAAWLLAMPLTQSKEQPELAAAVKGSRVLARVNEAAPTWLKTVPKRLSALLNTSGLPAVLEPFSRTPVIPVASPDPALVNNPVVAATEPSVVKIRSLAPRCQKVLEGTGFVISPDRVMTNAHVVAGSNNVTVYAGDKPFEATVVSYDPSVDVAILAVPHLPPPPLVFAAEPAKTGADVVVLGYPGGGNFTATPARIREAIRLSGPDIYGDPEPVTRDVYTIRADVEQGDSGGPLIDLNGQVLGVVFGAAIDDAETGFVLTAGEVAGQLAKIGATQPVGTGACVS
GDH-TPI inh – inhibits GDH-TPI coupling enzymes, artifact for Mtb FBA screen. GDH-TPI coupled enzyme counterscreen, NADH absorbance. inhibition, % at 4.8 µM. 360,000 tested, 1.2% active. AID 588335; in the data active means inhibition above about 30%;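 further: 0% = DMSO wells and 100% = wells lacking the enzyme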
Mtb BioA inh – BioA (M. tuberculosis) enzyme inhibition; AID 602481; inhibition, % at 9.99 µM; purified M. tuberculosis BioA enzyme, plate reader; 360,000 tested, 0.096% active; in the data active means inhibition above about 40%; inconclusive means no clear call, values can overlap the other calls
FadD28 FP inh – M. tuberculosis FadD28 bisubstrate binding inhibition; 360,000 tested, 0.22% active; inhibition, % at 12.5 µM; FadD28 bisubstrate probe binding, fluorescence polarization; AID 588549; in the data active means inhibition above about 8.5%, passing the limit was not always enough; inconclusive means no clear call, values can overlap the other calls
Mtb FBA inh – Mtb fructose-bisphosphate aldolase inhibition; P9WQA3; purified M. tuberculosis FBA, fluorescence read-out; inhibition, % at 1 µM; 360,000 tested, 2.3% active; in the data active means inhibition above about 27%;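 further: 0% = vehicle and 100% = reference inhibitor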
Starred values were filed as active, the others as inactive; ? = inconclusive; nt = not tested or not shown; + = active, no number.

SMILES	Rv3671c protease	GDH-TPI inh	Mtb BioA inh	FadD28 FP inh	Mtb FBA inh
COc1cc(C2Nc3ccccc3C(=O)N2c2ccccc2)c(Br)cc1OCC(=O)O (stereo unspecified)	-3	4	0	0	22
C[C@@H]1CN([C@@H](C)CO)C(=O)Cc2cc(NS(=O)(=O)c3cccs3)ccc2O[C@H]1CN(C)Cc1ccc(-c2ccccc2)cc1	nt	nt	-1	nt	nt
Cc1ccc(NC(=O)C2CCN(S(=O)(=O)c3c(C)noc3/C=C/c3ccco3)CC2)nc1	-2	27	-3	-3	-6
C[n+]1ccccc1/C=C/c1c(F)cccc1F	nt	45*	-1	0	-1
CN(CCOc1ccc(Cl)cc1)C(=O)c1ccc(S(=O)(=O)N2CCOCC2)cc1	0	6	1	-2	5
C[C@@H]1CN([C@@H](C)CO)C(=O)c2cccc(NS(=O)(=O)c3ccccc3)c2O[C@H]1CN(C)S(=O)(=O)c1ccc(F)cc1	nt	nt	3	nt	nt
COc1cccc2c1NC(C(=O)O)C1CC=CC21 (stereo unspecified)	35	8	nt	7	1
COc1ccc(C(CC(=O)c2ccc(O)cc2)S(=O)(=O)c2ccc(C)cc2)cc1 (stereo unspecified)	-12	34*	-2	-4	-1
COc1ccc(/C=C2/SC(=S)NC2=O)cc1OCc1ccccc1	-34	19	-1	0	-1
O=c1oc2cc(O)ccc2cc1-c1nc2ccccc2o1	nt	nt	nt	-2	+
O=C(CN1C(=O)NC2(CCOc3ccccc32)C1=O)c1ccc(Cl)cc1 (stereo unspecified)	-4	0	-1	16*	-1
CCCC#Cc1ccc([C@H]2[C@@H](CO)N3CCCCN(S(C)(=O)=O)C[C@H]23)cc1	nt	nt	0	nt	nt
CCc1ccccc1NC(=O)NNC(=O)c1ccc2ccccc2c1O	12	3	-2	-5	8
COc1ccc(CN2[C@H](CO)[C@H]3c4ccccc4N(C(=O)CC(F)(F)F)C[C@H]32)cc1	nt	nt	0	nt	nt
CO[C@H]1CN(C)C(=O)c2cc(NC(=O)c3ccc(F)cc3)ccc2OC[C@H](C)N(C(=O)CN(C)C)C[C@H]1C	nt	nt	-5	nt	nt
CCN1/C(=C/C=C/c2sc3ccccc3[n+]2CC)Sc2ccccc21	-369	15	1	-4	5
O=C(Nc1ncc(Cc2cccc(C(F)(F)F)c2)s1)c1ccc(-c2cccc([N+](=O)[O-])c2)o1	-13	54*	3	-1	0
CC(C)CN(c1ccccc1)S(=O)(=O)c1nnc(NC(=O)c2ccco2)s1	-1	35*	nt	-2	6
COc1ccc(/C=N/NC(=O)c2ccc(NC(=O)c3cccc([N+](=O)[O-])c3)cc2)c(C(=O)O)c1OC	-11	31*	3	-2	2
O=C(N/N=C/c1cc(Br)c(O)c(Br)c1)c1cccnc1	5	31*	16	0	0
CN(C)c1ccc(C(=O)c2ccc(N(C)C)cc2)cc1	2	40*	1	1	2
CCC1=NN2C(=N)/C(=C\c3cccn3-c3c(C)cccc3C)C(=O)N=C2S1	-8	44*	-1	?	5
COc1ccc(CC(=O)Nc2ccc3c(C(F)(F)F)cc(=O)oc3c2)cc1OC	-10	19	nt	-1	0
Cc1cccc(-n2c(O)c(/C=N/NC(=O)c3ccccc3Cl)c3ccccc3c2=O)n1	10	35*	-1	1	27
Nc1nccc(/C=C/c2c(Cl)cccc2Cl)n1	-1	16	-1	0	14
SMILES	Rv3671c protease	GDH-TPI inh	Mtb BioA inh	FadD28 FP inh	Mtb FBA inh
COCCCNc1oc(-c2ccccc2OC)nc1C#N	3	40*	0	-1	+
COc1cc(/C=N/NC(=O)c2cccc(NC(=O)c3ccccc3C)c2)ccc1O	5	16	nt	-2	-1
Oc1c(Br)cc(/C=N/n2c(-c3ccccc3)n[nH]c2=S)cc1Br	nt	31*	19	-3	-1
COC(=O)Cc1c(C)c2cc(Cl)c(OC(=O)c3ccco3)cc2oc1=O	4	2	1	-3	+
COc1ccc(/C=N/Nc2cc(OC)ncn2)cc1	3	31*	nt	0	-2
COc1ccccc1/C=N/N1C(=O)c2cccc3cccc(c23)C1=O	3	34*	0	1	3
COc1ccc(NC(=O)c2cc3c(-c4ccc(OC)c(OC)c4)nn(C)c3s2)cc1OC	26	38*	1	26*	2
O=C(COc1ccccc1[N+](=O)[O-])N/N=C/C=C/c1ccco1	5	49*	nt	1	-1
CN(C)c1oc(-c2cccs2)nc1C#N	8	30	-2	-2	+
O=C(C[C@H]1CC[C@@H](NC(=O)c2ccncc2)[C@@H](CO)O1)NCC1CCCCC1	nt	nt	4	nt	nt
CCN(CC)CCCN(Cc1cc2cc3c(cc2[nH]c1=O)OCO3)C(=S)NCCCN(C)C	0	22	0	0	20
